PubChem BioAssay AID1159580 (chemical genetic matrix, 2015)
Values joined by “and” are separate entries in the source; they are usually repeats but may differ in a detail not shown here. Equal values may be shown once. Out of some 5,500 compounds screened, about 2,000 (36%) were called active. Not shown: some 18% with an inconclusive outcome. No stated cut-off is given here; in the data, active means normalized growth mostly below about 0.91 (no sharp cut-off); inconclusive means no clear call, values can overlap the other calls; inactive means mostly above about 0.92. The list shows a part of the results.

Assay: chemical genetic growth profiling, strain panel (AID 1159580);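 further: tested at 20 µM; growth read once vehicle control cultures reached saturation at 30 °C; 1 = growth at the plate median or of vehicle wells; lower values mean less growth of the strain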
Details: growth OD

Measured: normalized growth

CN1CCN(C2=Nc3cc(Cl)ccc3Nc3ccccc32)CC1
inactive: S. cerevisiae deletion strains, locus YJR066W, strain TOR1, hits give low values 0.997 | S. cerevisiae deletion strains, locus YJR075W, strain HOC1, hits give low values 0.982 | S. cerevisiae deletion strains, locus YKL009W, strain mrt4, hits give low values 1.01 | S. cerevisiae deletion strains, locus YKL068W, hits give low values 1.01 | S. cerevisiae deletion strains, locus YKL085W, strain MDH1 (second series), hits give low values 1.04 | S. cerevisiae deletion strains, locus YKL085W, strain MDH1, hits give low values 1.04 | S. cerevisiae deletion strains, locus YKL160W, strain elf1, hits give low values 0.972 | S. cerevisiae deletion strains, locus YKL190W, strain CNB1, hits give low values 1.02 | S. cerevisiae deletion strains, locus YKR001C, strain vps1, hits give low values 1.03 | S. cerevisiae deletion strains, locus YKR026C, strain gcn3, hits give low values 0.988 | S. cerevisiae deletion strains, locus YKR091W, strain srl3, hits give low values 0.98 | S. cerevisiae deletion strains, locus YLL001W, strain dnm1, hits give low values 0.984 | S. cerevisiae deletion strains, locus YLL026W, hits give low values 1 | S. cerevisiae deletion strains, locus YLL041C, strain sdh2, hits give low values 0.992 | S. cerevisiae deletion strains, locus YLR027C, strain aat2, hits give low values 0.988 | S. cerevisiae deletion strains, locus YLR039C, strain RIC1, hits give low values 1.25 | S. cerevisiae deletion strains, locus YLR058C, strain SHM2, hits give low values 1.01 | S. cerevisiae deletion strains, locus YLR102C, strain apc9, hits give low values 1.02 | S. cerevisiae deletion strains, locus YLR113W, strain HOG1, hits give low values 1.01 | S. cerevisiae deletion strains, locus YLR221C, strain rsa3, hits give low values 1.01 | S. cerevisiae deletion strains, locus YLR258W, strain gsy2, hits give low values 0.983 | S. cerevisiae deletion strains, locus YLR262C, strain YPT6 (second series), hits give low values 1.05 | S. cerevisiae deletion strains, locus YLR262C, strain YPT6, hits give low values 1.2 | S. cerevisiae deletion strains, locus YLR268W, strain sec22, hits give low values 1.01 | S. cerevisiae deletion strains, locus YLR320W, strain mms22, hits give low values 0.952 | S. cerevisiae deletion strains, locus YLR330W, strain CHS5, hits give low values 1.02 | S. cerevisiae deletion strains, locus YLR342W, strain FKS1 (second series), hits give low values 1.04 | S. cerevisiae deletion strains, locus YLR342W, strain FKS1, hits give low values 0.953 | S. cerevisiae deletion strains, locus YLR357W, strain rsc2, hits give low values 1.01 | S. cerevisiae deletion strains, locus YLR370C, strain arc18, hits give low values 0.984 | S. cerevisiae deletion strains, locus YLR371W, strain rom2, hits give low values 1.03 | S. cerevisiae deletion strains, locus YLR384C, strain iki3, hits give low values 0.984 | S. cerevisiae deletion strains, locus YLR418C, strain cdc73, hits give low values 0.955 | S. cerevisiae deletion strains, locus YML016C, strain PPZ1, hits give low values 1.01 | S. cerevisiae deletion strains, locus YML032C, strain rad52, hits give low values 0.935 | S. cerevisiae deletion strains, locus YML120C, strain ndi1, hits give low values 0.98 | S. cerevisiae deletion strains, locus YML124C, strain tub3, hits give low values 1.02 | S. cerevisiae deletion strains, locus YMR058W, strain fet3, hits give low values 0.982 | S. cerevisiae deletion strains, locus YMR078C, strain ctf18, hits give low values 1.02 | S. cerevisiae deletion strains, locus YMR125W, strain sto1, hits give low values 0.943 | S. cerevisiae deletion strains, locus YMR129W, hits give low values 0.99 | S. cerevisiae deletion strains, locus YMR205C, strain PFK2, hits give low values 0.977 | S. cerevisiae deletion strains, locus YMR223W, strain ubp8, hits give low values 1.02 | S. cerevisiae deletion strains, locus YMR231W, strain pep5, hits give low values 0.986 | S. cerevisiae deletion strains, locus YMR263W, strain SAP30, hits give low values 0.986 | S. cerevisiae deletion strains, locus YMR307W, strain GAS1, hits give low values 1.1 | S. cerevisiae deletion strains, locus YNL067W, strain RPL9B, hits give low values 0.974 | S. cerevisiae deletion strains, locus YNL071W, strain lat1, hits give low values 0.937 | S. cerevisiae deletion strains, locus YNL128W, strain TEP1, hits give low values 0.991 | S. cerevisiae deletion strains, locus YNL153C, strain GIM3, hits give low values 0.993 and 1.01 | S. cerevisiae deletion strains, locus YNL175C, strain NOP13, hits give low values 0.999 | S. cerevisiae deletion strains, locus YNL183C, strain NPR1, hits give low values 0.99 | S. cerevisiae deletion strains, locus YNL209W, strain ssb2, hits give low values 0.973 | S. cerevisiae deletion strains, locus YNL224C, strain SQS1, hits give low values 1.01 | S. cerevisiae deletion strains, locus YNL233W, strain BNI4, hits give low values 0.988 | S. cerevisiae deletion strains, locus YNL248C, strain rpa49, hits give low values 0.957 | S. cerevisiae deletion strains, locus YNL250W, strain rad50, hits give low values 0.966 | S. cerevisiae deletion strains, locus YNL271C, strain bni1, hits give low values 1.01 | S. cerevisiae deletion strains, locus YNL298W, strain CLA4, hits give low values 0.984 | S. cerevisiae deletion strains, locus YNL307C, strain MCK1, hits give low values 0.995 | S. cerevisiae deletion strains, locus YNL322C, strain KRE1 (second series), hits give low values 0.956 | S. cerevisiae deletion strains, locus YNL322C, strain KRE1, hits give low values 1.01 | S. cerevisiae deletion strains, locus YNR049C, strain mso1, hits give low values 0.99 | S. cerevisiae deletion strains, locus YNR052C, strain pop2, hits give low values 1.01 | S. cerevisiae deletion strains, locus YOL006C, strain TOP1, hits give low values 0.988 | S. cerevisiae deletion strains, locus YOL012C, strain htz1 2.02 | S. cerevisiae deletion strains, locus YOL147C, strain pex11, hits give low values 1.02 | S. cerevisiae deletion strains, locus YOR001W, strain rrp6, hits give low values 0.996 | S. cerevisiae deletion strains, locus YOR061W, strain CKA2, hits give low values 1.01 | S. cerevisiae deletion strains, locus YOR069W, strain VPS5, hits give low values 1.07 | S. cerevisiae deletion strains, locus YOR070C, strain gyp1, hits give low values 0.989 | S. cerevisiae deletion strains, locus YOR080W, strain dia2, hits give low values 0.974 | S. cerevisiae deletion strains, locus YOR083W, strain WHI5, hits give low values 0.92 | S. cerevisiae deletion strains, locus YOR106W, strain vam3, hits give low values 0.978 | S. cerevisiae deletion strains, locus YOR136W, strain idh2, hits give low values 1.02 | S. cerevisiae deletion strains, locus YOR144C, strain elg1, hits give low values 1.01 | S. cerevisiae deletion strains, locus YOR184W, strain ser1, hits give low values 1.03 | S. cerevisiae deletion strains, locus YOR231W, strain MKK1, hits give low values 1.01 | S. cerevisiae deletion strains, locus YOR265W, strain rbl2, hits give low values 0.993 | S. cerevisiae deletion strains, locus YOR270C, strain vph1, hits give low values 0.96 | S. cerevisiae deletion strains, locus YOR290C, strain snf2, hits give low values 0.943 | S. cerevisiae deletion strains, locus YOR316C, strain cot1, hits give low values 1.03 | S. cerevisiae deletion strains, locus YPL051W, strain arl3, hits give low values 0.965 | S. cerevisiae deletion strains, locus YPL055C, strain LGE1, hits give low values 0.93 | S. cerevisiae deletion strains, locus YPL078C, strain atp4, hits give low values 0.959 | S. cerevisiae deletion strains, locus YPL106C, strain sse1, hits give low values 0.999 | S. cerevisiae deletion strains, locus YPL240C, strain hsp82, hits give low values 0.979 | S. cerevisiae deletion strains, locus YPL241C, strain CIN2, hits give low values 1.05 and 1 | S. cerevisiae deletion strains, locus YPL256C, strain CLN2, hits give low values 1.05 | S. cerevisiae deletion strains, locus YPR119W, strain clb2, hits give low values 1.01 | S. cerevisiae deletion strains, locus YPR141C, strain kar3, hits give low values 1.02 | S. cerevisiae deletion strains, locus YPR163C, strain tif3, hits give low values 1.01 | S. cerevisiae deletion strains, locus YPR167C, strain met16, hits give low values 1.02 | S. cerevisiae deletion strains, strain wtn01, hits give low values 1 | S. cerevisiae strains, strain wild type, hits give low values 1.02
